From PubChem
Hits are enriched below; roughly 6.6% of the tested compounds scored in any of these assays.
GDH-TPI counter-1: GDH-TPI coupling enzyme inhibitors, primary screen, artefact control for M. tuberculosis FBA inhibitor project, biochemical, absorbance, full deck; GDH-TPI coupled enzyme counterscreen, NADH absorbance; inhibition, % at 4.8 µM; 360,000 compounds, 1.2% hits; in the data active means inhibition above about 30%
BoNT A protease: BoNT/A light chain protease inhibitors, primary screen, biochemical, flow cytometry, MLPCN library. 360,000 compounds, 0.17% hits. AID 588499, 2011. multiplex microsphere protease substrate cleavage. inhibition, % at 10 µM
Mtb FBA inh: Mtb FBA enzyme inhibitors, primary screen, biochemical, fluorescence, strain H37Rv. Fructose-bisphosphate aldolase (Mycobacterium tuberculosis (strain ATCC 25618 / H37Rv)), …. purified M. tuberculosis FBA, fluorescence read-out. inhibition, % at 1 µM. 360,000 compounds, 2.3% hits; in the data active means inhibition above about 27%
Anthrax LF prot: Bacillus anthracis LF protease inhibitors, primary screen, biochemical, multiplex microsphere, MLPCN library. Lethal factor (Bacillus anthracis), P15917. multiplex microsphere protease cleavage assay. inhibition, % at 10 µM. 360,000 compounds, 0.12% hits
Target sequence (P15917 whole entry, looked up): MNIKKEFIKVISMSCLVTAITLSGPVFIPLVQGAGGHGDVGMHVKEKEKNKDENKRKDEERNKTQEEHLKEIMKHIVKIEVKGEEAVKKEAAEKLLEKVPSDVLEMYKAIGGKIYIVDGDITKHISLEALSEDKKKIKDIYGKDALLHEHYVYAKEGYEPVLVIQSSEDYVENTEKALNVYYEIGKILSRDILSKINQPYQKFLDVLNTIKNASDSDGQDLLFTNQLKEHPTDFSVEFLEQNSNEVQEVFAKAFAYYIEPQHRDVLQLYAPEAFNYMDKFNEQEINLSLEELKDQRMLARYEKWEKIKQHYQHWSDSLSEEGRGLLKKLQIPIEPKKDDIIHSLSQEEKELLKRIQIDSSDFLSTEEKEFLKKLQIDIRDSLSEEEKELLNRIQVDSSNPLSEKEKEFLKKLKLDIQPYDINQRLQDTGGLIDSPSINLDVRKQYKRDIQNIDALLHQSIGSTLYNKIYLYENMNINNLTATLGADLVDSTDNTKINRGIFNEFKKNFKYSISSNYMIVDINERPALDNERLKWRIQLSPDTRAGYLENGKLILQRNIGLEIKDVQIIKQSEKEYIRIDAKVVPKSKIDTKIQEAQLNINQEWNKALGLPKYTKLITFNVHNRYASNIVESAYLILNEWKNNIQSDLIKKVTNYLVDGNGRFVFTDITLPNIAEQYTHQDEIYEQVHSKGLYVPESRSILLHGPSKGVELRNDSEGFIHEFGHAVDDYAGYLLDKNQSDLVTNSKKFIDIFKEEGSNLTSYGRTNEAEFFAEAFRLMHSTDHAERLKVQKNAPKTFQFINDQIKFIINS
Autofluor counter: flagged as autofluorescent in microsphere protease counterscreen; compound autofluorescence counterscreen, microsphere flow cytometry; hits give high values; fluorescence intensity (test concentration not listed); 360,000 compounds, 3.1% hits; AID 624483; in the data active means fluorescence intensity above about 16000; inconclusive means no clear call, values can overlap the other calls
BoNT-F LC inh: BoNT/F light chain protease inhibitors, primary screen, biochemical, flow cytometry, MLPCN library | Botulinum neurotoxin type F light chain protease (Clostridium botulinum) | Multiplex microsphere protease cleavage assay | inhibition, % at 10 µM | 360,000 compounds, 0.22% hits | AID 588497, 2011; in the data active means inhibition above about 35%, passing the limit was not always enough; inconclusive means no clear call, values can overlap the other calls
Mtb FBA confirm: M. tuberculosis aldolase blockers, biochemical, fluorescence, strain H37Rv, confirmation. 5,600 compounds, 78% hits. shares compounds with Mtb FBA inh. purified M. tuberculosis FBA, fluorescence read-out. inhibition, % at 1 µM; in the data active means inhibition above about 27%
GDH-TPI counter-2: GDH-TPI coupling enzyme inhibitors, artefact control for M. tuberculosis FBA inhibitor project, biochemical, fluorescence, high throughput | shares compounds with Mtb FBA inh | GDH-TPI coupled enzyme counterscreen | inhibition, % at 1 µM | 5,600 compounds, 81% hits | AID 652141, 2013; in the data active means inhibition above about 10%
GDH-TPI DR: GDH-TPI coupling enzyme inhibitors, dose response, artefact control for M. tuberculosis FBA inhibitor project, biochemical, fluorescence, IC50 | 170 compounds, 79% hits | GDH-TPI coupled enzyme assay, artifact counterscreen | AID 652145, 2013 | IC50, µM | shares compounds with Mtb FBA inh; call rule not given here
A number is an active result; 0 = inactive; ? = inconclusive; - = no result shown; + = active, no number. Unless noted, no stated cut-off is given here; in the data, active means inhibition above about 30%; inconclusive means no clear call, values can overlap the other calls; inactive means below that.

SMILES	GDH-TPI counter-1	BoNT A protease	Mtb FBA inh	Anthrax LF prot	Autofluor counter	BoNT-F LC inh	Mtb FBA confirm	GDH-TPI counter-2	others
COC(=O)C1=C(C)N(CCc2ccc(OC)cc2)C(=O)C1	0	0	0	0	0	0	-	-
CCn1c(-c2cc(-c3ccc(OC(C)C)cc3)nc3ccccc23)n[nH]c1=S	0	0	82.7	0	0	0	0	0
CCn1c(SCc2nc3ccccc3[nH]2)nnc1-c1ccccc1OC	0	0	0	0	0	0	-	-
COC(=O)c1cc(Cl)cc2c(C)c(C3(O)CCCCC3)[nH]c12	0	0	0	0	0	0	-	-
O=C(NNC(=O)c1sccc1-n1cccc1)Nc1ccc(F)cc1	0	0	0	0	0	0	-	-
CCCn1nc2cc(C(=O)NCC34CC5CC(CC(C5)C3)C4)ccc2c1OCC	0	0	28.7	0	0	0	0	0
Nc1c(-c2cccc(Cl)c2)cnn1-c1ccccc1	0	0	0	0	0	0	-	-
CC[C@]12c3[nH]c4cc(-c5ccco5)ccc4c3CCN1C(=O)[C@@H](CC(=O)NCCc1ccccn1)C[C@@H]2C(=O)N1CCN(C(=O)C2CC2)CC1	0	0	30	0	0	0	47	33
CC(C)(C)C(=O)Nc1ccc2oc(-c3cc(F)c(F)cc3Cl)nc2c1	0	0	53	0	0	0	70	47
COc1ccc(Cn2c(N)c(S(=O)(=O)c3cccs3)c3nc4ccccc4nc32)cc1	0	0	49	0	0	0	115	79
CCCC(=O)Nc1ccc(-c2nc3cc(C)ccc3o2)cc1	0	0	96	0	0	0	76	77
Cn1cccc1C(=O)NCc1ccc(S(N)(=O)=O)cc1	0	0	0	0	0	0	-	-
CCN(CC)CCNS(=O)(=O)c1ccc(C(=O)NN)cc1	0	0	0	0	0	0	-	-
COc1ccc(CCn2c(=N)c(C(=O)NC3CCCCC3)cc3c(=O)n4ccccc4nc32)cc1	0	0	0	0	0	0	-	-
CSc1ncccc1C(=O)Nc1nnc(C2CC2)s1	0	0	0	0	0	0	-	-
Cc1cc(-c2ccccc2)n2nc(N)nc2n1	0	0	33.6	0	0	0	97.5	76.1
Cc1c(CCC(=O)O)c(=O)oc2cc(OCc3cccc(F)c3)ccc12	0	0	86	0	0	0	0	0
Nc1cc(Cl)ccc1C(=O)OCC(=O)N1CCOCC1	0	0	44	0	0	0	63	53
COCCNC(=O)Cc1c(C)c2c(cc(C)c3c(C(C)(C)C)coc32)oc1=O	0	0	43	0	0	0	70	65
CC(C)(C)C(=O)CN1C(=O)NC(C)(Cc2ccc3c(c2)OCO3)C1=O (centres undefined)	0	0	0	0	0	0	-	-
O=C(c1cccs1)N1CCc2c([nH]c3ccccc23)C1c1ccccn1 (centres undefined)	0	0	33.8	0	0	0	0	0
CCCN1C(=O)c2ccccc2NC1c1ccc(OC)cc1O (centres undefined)	0	0	58.2	0	0	0	0	0
COc1ccc(C(=O)Nc2ccc3oc(-c4cccnc4)nc3c2)cc1OC	0	0	0	0	0	0	-	-
Cc1c(CC(=O)N2CCN(C(=O)C3COc4ccccc4O3)CC2)c(=O)oc2cc(O)c(Cl)cc12 (centres undefined)	0	0	-	0	0	0	-	-
O=C(CC1NCCNC1=O)Nc1ccccc1 (centres undefined)	0	0	0	0	0	0	-	-
SMILES	GDH-TPI counter-1	BoNT A protease	Mtb FBA inh	Anthrax LF prot	Autofluor counter	BoNT-F LC inh	Mtb FBA confirm	GDH-TPI counter-2	others
C(=C\c1nc2ccccc2[nH]1)/c1ccccc1	36.5	0	32.1	0	0	0	+	+
COc1ccc(-c2nc(CS(=O)(=O)CC(=O)NCc3ccccc3OC)c(C)o2)cc1	0	0	0	0	0	0	-	-
O=C(NN1C(=O)C2C(c3ccccc3)C=CC(c3ccccc3)C2C1=O)c1cccc(Br)c1 (centres undefined)	0	0	0	0	0	0	-	-
Nc1ccccc1C(=O)NC1CCCNC1=O (centres undefined)	0	0	61.4	0	0	?	+	+
CCc1c(C)c2ccc(OC(C)C(=O)NC(Cc3c[nH]c4ccc(O)cc34)C(=O)O)c(C)c2oc1=O (centres undefined)	0	0	43	0	0	0	-	+
CC(=O)Nc1ccc(NCCc2ccco2)cc1	-	0	0	0	0	0	-	-
COc1ccc2cc(/C(C)=N/NC(=O)c3cc(-c4cccnc4)nc4ccccc34)ccc2c1	0	0	33.8	0	0	0	104.9	88.8
CCOC(=O)N1CCC(N2CCCC(C(=O)c3ccc4cc(OC)ccc4c3)C2)CC1 (centres undefined)	0	0	107	0	0	0	116	91
CCCCN(C(=O)NC(=O)C1=C(N2CCOCC2)/C(=C/c2ccccc2)CC1)S(C)(=O)=O	0	0	44	0	0	0	128	83
COc1ccccc1CCn1cnc2c3cc(C)ccc3n(C)c2c1=O	0	0	46	0	0	0	+	+
COc1ccc(C(=O)NCCNc2nc3ccc(C)cc3cc2C#N)cc1OC	0	0	35	0	0	?	+	158
COc1ccc2c(C)cc(=O)oc2c1	0	0	55	0	0	0	91	61
COc1ccc(C(=O)NC2=C(C#N)CCC2)cc1OC	0	0	0	0	0	0	-	-
Cc1cc(-c2ccccc2)n2nc(C)c(C#N)c2n1	0	0	27.3	0	0	0	+	+
COc1ccc(CSc2nc(C)cc(C)c2C#N)cc1	0	0	0	0	0	0	-	-
O=C(CNC(=O)c1ccc(Cl)cc1)OCCCOC(=O)CNC(=O)c1ccc(Cl)cc1	0	0	0	0	0	0	-	-
c1csc(-c2nc3ccccn3c2NC2CCCCC2)c1	0	0	43	0	0	0	0	0
COc1ccc(NC(=O)c2ccsc2NC(C)=O)cc1	0	0	0	0	0	0	-	-
O=C(CCc1ccccc1)NCCCN1CCOCC1	0	0	0	0	0	0	-	-
Cc1ccc(C(=O)N2CCC(C(=O)Nc3cccc([N+](=O)[O-])c3)CC2)cc1	0	0	0	0	0	0	-	-
